Structures are written as SMILES. “And” between values parts separate entries of the source, which are not always exact repeats. Equal entries are not always repeated. Screen size: about 260,000 compounds; about 2,200 (0.85%) were called active.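 How the source made its calls: active means compounds whose cAMP rise, as percent of the full-agonist control response, exceeds 60; inactive means the rest.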 Shown is part of a subset that was picked to be rich in actives. Where a structure was tested more than once in an assay, its records may differ in their call.

Prostaglandin E2 receptor EP2 subtype (Homo sapiens), sequence (P43116 whole entry, looked up): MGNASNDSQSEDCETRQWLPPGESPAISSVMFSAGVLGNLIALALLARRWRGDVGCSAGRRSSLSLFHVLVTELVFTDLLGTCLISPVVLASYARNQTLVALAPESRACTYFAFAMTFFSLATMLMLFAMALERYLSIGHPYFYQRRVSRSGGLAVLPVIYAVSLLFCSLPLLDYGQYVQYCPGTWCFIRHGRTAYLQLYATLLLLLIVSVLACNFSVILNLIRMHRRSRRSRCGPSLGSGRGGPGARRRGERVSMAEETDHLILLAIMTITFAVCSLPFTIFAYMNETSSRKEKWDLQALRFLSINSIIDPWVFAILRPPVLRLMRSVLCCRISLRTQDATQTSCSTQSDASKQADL

This assay addresses Prostaglandin E2 receptor EP2 subtype (Homo sapiens) (UniProt P43116). Description: modulation of human EP2 prostaglandin signaling – cell-based, HTRF cAMP, PGE2 stimulation, primary screen (AID 940).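 Further: rat C6 glioma line stably carrying human EP2 under a CMV promoter; the protocol text gives 20 µM as final concentration; 100% = response of wells given 1 µM PGE2.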 The conditions noted are these: EP2-expressing cells, cAMP HTRF FRET, PGE2 co-stimulation; at 25 µM; stronger effect = higher value. A general note: In TR-FRET formats the signal depends on donor and acceptor labels being close together.
As to `COc1ccc(CN2CCCCC2C)cc1OC` (centres undefined), the induction was 1.32% (inactive).

With `COc1cc(NC(=O)CSc2ncnc3c2sc2nc4cc(C)ccc4cc23)cc(OC)c1`, the induction was -7.45% (inactive).

In the case of `CC(C)Cc1nc(Cl)c(C#N)c2c1CCC2`, the induction was 6.62% (inactive).

`Fc1ccc(CSc2nnc(-c3cc4c(s3)-c3ccccc3CC4)o2)cc1`: the induction was 1.98% (inactive).

For `CCC(=O)Oc1cccc(C(=O)Nc2ccc(-c3nnc(-c4ccco4)o3)cc2)c1`, the induction was -19% (inactive).

As for `CC1=CC(C)(C)N(C(=O)CSc2nnc(-c3ccccc3)o2)c2ccc(C)cc21`, the induction is 61.5% (active).

On to `COc1ccc(C2(C(=O)N3CCC(n4cnc5cccnc54)CC3)CCCC2)cc1`, for which the induction is 11.4% (inactive).

As to `CCC(c1nnnn1C1CCCCC1)N(Cc1cccs1)Cc1cc2cc(C)cc(C)c2[nH]c1=O` (centres undefined), the induction is 75.2% (active).

Take `C/C=N/N(c1ccccc1)c1ccccc1`: the induction was 64.5% (active).

For the compound `CSc1ncc(C(=O)N2CC(CN3CCOCC3)c3ccccc32)cn1` (centres undefined), the induction is -3.66% (inactive).

In the case of `Cc1cc(NC(=O)CSc2nc3cc(Cl)ccc3c(=O)n2Cc2ccco2)no1`, the induction was -4.33% (inactive).

As to `C=CCNC(=O)[C@H]1C=CCN1S(=O)(=O)c1ccc(F)cc1`, the induction is -8.27% (inactive).

As to `CCc1ccccc1NC(=O)Cc1cn(C)c2ccccc12`, the induction was 23.9% (inactive).

Turning to `O=C(COc1ccc(Cl)cc1)Nc1ccccc1CO`, the induction was -10.2% (inactive).

With `COc1cccc(-c2ccc(NS(=O)(=O)c3ccc4c(c3)CCC(=O)N4)cc2)c1`, the induction was -97.5% (inactive).

For `Cc1cccc(C(=O)Nc2ccccc2N2CCN(c3ccc(F)cc3)CC2)c1`, the induction is 49.9% (inactive).

For the compound `CCn1c(CSc2nc(C)cc(C)n2)nnc1SCC(=O)Nc1cccc(C(F)(F)F)c1`, the induction is -10.6% (inactive).

`Nc1nc(Br)c2ccccc2c1-c1ccc(F)cc1`: the induction was 62% (active).

`COC(=O)C1=C(C)N(C)C(C)=C(C(=O)OC)C1c1cccc(Br)c1`: the induction is 66.5% (active).

Consider `CC1(C)CCC[C@@]2(C)C1[C@@H](O)C[C@]1(C)C2CC[C@@H]2[C@@]3(C)CC[C@H](C(C)(C)O)[C@@H]3CC[C@@]21C` (some centres undefined), for which the induction was 16.7% (inactive).

In the case of `COc1ccc(C)c(Cn2c(-c3nonc3N)nc3ccccc32)c1`, the induction is 69% (active).

With `COc1ccc(CN(Cc2cn[nH]c2-c2ccc(O)cc2)CC2CCCO2)cc1` (centres undefined), the induction is 18.7% (inactive).

With `COc1cccc(/C(O)=C2/C(=O)C(=O)N(CCN(C)C)C2c2ccco2)c1` (centres undefined), the induction is 2.05% (inactive).

Take `Cc1cc2cc(CN(CCO)C(c3nnnn3CC3CCCO3)C(C)C)c(=O)[nH]c2cc1C` (centres undefined): the induction is -0.77% (inactive).

With `COc1ccc(-c2ccc(SCC(=O)N3c4ccccc4CCc4ccccc43)nn2)cc1OC`, the induction is 28.9% (inactive).

On to `CC1CCN(c2nc3c(c(=O)[nH]c(=O)n3C)n2CCCc2ccccc2)CC1`, for which the induction was 57.4% (inactive) and 67% (active).

Turning to `COc1ccccc1NC(=O)Cn1nc(C)n2c(cc3occc32)c1=O`, the induction is -27.1% (inactive).

Consider `CCN1CCCC1CN(Cc1ccccn1)Cc1cccn1-c1ccncc1` (centres undefined), for which the induction is 7.11% (inactive).

As to `COc1cc(CN2CCN(C(=O)c3cc(OC)c(OC)c(OC)c3)CC2)cc(OC)c1O`, the induction is -32.7% (inactive).

In the case of `Cn1c(-c2ccc(F)cc2)cnc1SCC(=O)NCc1ccco1`, the induction is -17% (inactive) and -3.43% (inactive).

For the compound `O=C(/C=C/c1ccccc1)N/C(=C/c1ccccc1)C(=O)Nc1ccccc1O`, the induction is -4.9% (inactive).

As to `COC(=O)c1sc2[nH]c(=S)n(N)c(=O)c2c1C`, the induction is 78.1% (active).

In the case of `CCc1cc2ccccc2nc1SCC(=O)Nc1ccccc1Br`, the induction is 65.9% (active).

For `O=C(CSc1nnc2c(n1)[nH]c1ccc(F)cc12)Nc1cccc2ccccc12`, the induction is -43.9% (inactive).

`CCS(=O)(=O)N1CCN(c2nc3ccccc3s2)CC1`: the induction was -84.9% (inactive).

In the case of `CCOC(=O)C(=O)Nc1sc(C(=O)Nc2cc(C)ccc2C)c(C)c1C(=O)OC`, the induction is -1.65% (inactive).

As to `Cc1ccc(-n2c(SCC(=O)Nc3ccc4c(c3)OCO4)nnc2-c2ccccn2)cc1`, the induction is 4.01% (inactive).

As to `CC(=O)Nc1nonc1-c1nc2ccccc2n1Cc1ccccn1`, the induction was 4.24% (inactive).

As to `C=CCNc1nc(-c2sc(NC(=O)c3ccccc3)nc2C)cs1`, the induction was -131% (inactive).

`CC1CCCC(C)N1C(=O)[C@H]1C[C@@H](c2cccs2)NS(=O)(=O)N1C` (some centres undefined): the induction is -34.9% (inactive).

On to `COC(=O)c1ccc(S(=O)(=O)N(CCO)Cc2ccccc2)n1C`, for which the induction was -22.6% (inactive).

Consider `CCC(c1nnnn1C1CCCC1)N(Cc1cccs1)Cc1cc2cccc(C)c2[nH]c1=O` (centres undefined), for which the induction was 46.6% (inactive).

For the compound `CCOc1ccc2cc(C#N)c(SCC(=O)OC)nc2c1`, the induction was 47% (inactive).

In the case of `Cn1c(=O)[nH]c(=O)c2c1nc(NCCCO)n2Cc1cccc2ccccc12`, the induction is 22% (inactive).

On to `Clc1c(-c2nnc(-c3ccc(N4CCOCC4)cc3)o2)sc2ccccc12`, for which the induction is -13.2% (inactive).

`Cc1ccc(CN(Cc2cc3c(C)ccc(C)c3[nH]c2=O)Cc2nnnn2C2CCCC2)cc1`: the induction is 38.9% (inactive).

`Cc1cc(-c2cncnc2C2CCCN(CC(=O)Nc3cc(C)on3)C2)on1` (centres undefined): the induction was 0.23% (inactive).

In the case of `COc1ccc(CN(Cc2cc3c(cc2OC)OCO3)CC2CCCO2)c(OC)c1` (centres undefined), the induction is -3.15% (inactive).

`O=C1Cc2ccccc2Sc2ccc(Cl)cc21`: the induction was 61.4% (active).

With `Cc1cc(C)nc(SCCn2c(N3CCC(C)CC3)nc3c2c(=O)[nH]c(=O)n3C)n1`, the induction is 1.48% (inactive).

Turning to `CCNc1nc(C)c([N+](=O)[O-])c(C)c1C#N`, the induction is 68.9% (active).

In the case of `NC(=O)CNC(=O)C1CCCN(c2ncccn2)C1` (centres undefined), the induction was 14.7% (inactive).

For `CN(C)CCOc1ccc(Cl)cc1C(C)(C)C`, the induction was -0.86% (inactive).

Regarding `COc1cccc(NC(=O)C(C)Oc2ccccc2)c1` (centres undefined), the induction was 9.01% (inactive).

As to `CCCn1cnc2sc(C)c(-c3ccc(Cl)cc3)c2c1=O`, the induction is 36.5% (inactive).

Consider `O=C(Nc1ccccc1N1CCN(C(=O)c2ccccc2)CC1)c1ccc2c(c1)OCO2`, for which the induction is -6.37% (inactive).

Regarding `Cc1cccc2cc(CN(Cc3ccc4c(c3)OCO4)Cc3nnnn3C3CCCC3)c(=O)[nH]c12`, the induction was 42.4% (inactive).

With `COCCn1c(=O)n(CC(=O)N2CCN(c3ccccc3F)CC2)c2cccnc21`, the induction is 0.09% (inactive).

With `COc1ccccc1NC(=S)N1CCC(NC(=O)C23CC4CC(CC(C4)C2)C3)CC1`, the induction is -21% (inactive) and -7.94% (inactive).

For the compound `Oc1ccc(/C=N/N(Cc2ccccc2)c2ccccc2)cc1`, the induction was 67.5% (active).

`NC(=O)c1nnn(-c2ccc(S(=O)(=O)N3CCCCC3)cc2)c1N`: the induction was 11.5% (inactive).

As for `CCC(C)(C)c1ccc(OCC(=O)N(C)C)c(C(C)(C)CC)c1`, the induction is 76% (active).

For the compound `CCc1ccc2[nH]c(=O)c(CN(Cc3ccc(F)cc3)Cc3nnnn3C(C)(C)C)cc2c1`, the induction was 62.5% (active).

For the compound `CC(=O)C1CC(CC(=O)N[C@H](Cn2nnc3ccccc32)C(C)C)C1(C)C` (some centres undefined), the induction was -25.1% (inactive).

`CC(C)[C@H](Cn1nc(-c2cccs2)ccc1=O)NC(=O)Cn1cnc2ccccc2c1=O`: the induction is -6.72% (inactive).

Regarding `COc1ccc(OC)c(C(=O)CSc2ncnc3c2cnn3-c2ccccc2C)c1`, the induction is 44.3% (inactive).

For the compound `COc1ccc2c(c1)C(C)=CC(C)(C)N2C(=O)Nc1ccccc1`, the induction was 43% (inactive).

In the case of `Cc1sc2ncnc(NCC(=O)O)c2c1C`, the induction was 2.64% (inactive).

For `Cc1nc(S(=O)(=O)c2ccc(Cl)cc2)c(N2CCCCC2)o1`, the induction is -42.2% (inactive).

For the compound `CCOc1ccc(OCC)c(NC(=O)CSc2ncnc3sc(C)c(C)c23)c1`, the induction is 40.1% (inactive).

Consider `Cc1ccc2nc(NC(=O)c3c(O)c4cccc5c4n(c3=O)CC5)sc2c1`, for which the induction is -11.9% (inactive).

In the case of `O=c1cc(N2CCN(Cc3ccccc3)CC2)c(-c2ccccc2)n[nH]1`, the induction was -2.25% (inactive).

Take `Cc1nn2c(c1-c1ccccc1)N=C(c1ccco1)CC2c1ccccc1` (centres undefined): the induction is 83.8% (active).

For `N#Cc1c(NC(=O)CSc2nc3ccccc3c(=O)n2Cc2ccco2)sc2c1CCCC2`, the induction was -3.51% (inactive).

Regarding `COc1ccc2[nH]c(=O)c(CN(C3CCCC3)C(c3nnnn3Cc3ccccc3)C(C)C)cc2c1` (centres undefined), the induction is 40.1% (inactive).

With `C=COCCNC(=O)C1CCN(c2nc3ccccc3n2CC)CC1`, the induction was -36.5% (inactive).

Regarding `O=C(Nc1ccccc1F)c1ccccc1-c1ccccc1`, the induction is 33.6% (inactive).

With `CCN1CCCC1CN(Cc1cc2cc(OC)c(OC)cc2[nH]c1=O)C(=O)Nc1ccccc1Cl` (centres undefined), the induction was -41.6% (inactive).

For `O=c1c2ccccc2c(-c2ccccc2)nn1-c1ccccn1`, the induction is 11.6% (inactive).

Regarding `Cc1nc(N)[nH]c(=O)c1Oc1cccc(C(F)(F)F)c1`, the induction was 22.3% (inactive).

In the case of `Cc1ccccc1-c1n[nH]c(=S)n1/N=C/c1ccc(-c2ccccc2Br)o1`, the induction was 77% (active).

`CC(=O)Nc1c[nH]c(=O)[nH]c1=O`: the induction was -5.98% (inactive).

Regarding `CCCC(NC(=O)c1cnc(SC)nc1)c1cccs1` (centres undefined), the induction is -29.9% (inactive).

In the case of `Cc1cc2c(s1)c1cnn(CC(=O)NC(C)C)c(=O)c1n2C`, the induction was -39.8% (inactive).

For `C=CCn1c(SCC(=O)Nc2ccccc2F)nc2sc(C)c(C)c2c1=O`, the induction is -87.9% (inactive).

Turning to `O=C(CSc1nc(-c2ccco2)cc(C(F)(F)F)n1)Nc1ccc(Cl)cc1Cl`, the induction is -110% (inactive).

`CC(C)(C)c1cc(P(=O)(c2ccccc2)c2ccccc2)ccc1O`: the induction was 66.9% (active).

`CC(C)NC(=O)CN1N=C(c2ccccc2)Cn2c(cc3ccccc32)C1=O`: the induction was -36.4% (inactive).

In the case of `O=C(CN1C(=O)C2CCCN2S(=O)(=O)c2ccccc21)NCCc1ccccc1` (centres undefined), the induction was -13.3% (inactive).

For `Cc1ccc(NC(=S)N(Cc2ccco2)C(C)c2cccs2)cc1` (centres undefined), the induction was 44.2% (inactive).

For `COc1cc(-c2nc3cnccn3c2NCC2CCCO2)ccc1O` (centres undefined), the induction is -29.6% (inactive).

Regarding `COc1ccc(OC)c(CC(=O)N2CCC(c3ccc4c(c3)OCO4)CC2)c1`, the induction was -2.54% (inactive).

Regarding `CCc1c(C)nc(NC2CCN(C(=O)c3cccc(N(C)C)c3)CC2)[nH]c1=O`, the induction is -19.1% (inactive).

`CCOC(=O)CC(=O)CSc1nc(-c2ccccc2)cc(-c2ccc(Cl)cc2)c1C#N`: the induction was 9.52% (inactive).
